Active and inactive are the calls of the source.

A short description of assay [1]: small molecules captured by biotinylated probe aFSTL3 – biochemical, small-molecule microarray, fluorescence 635/667, stem cell growth factor project, primary screen (AID 1064).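 Note: measures binding of the biotinylated anti-FSTL3 antibody to printed compounds.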 The settings on record: higher = more signal.
A short description of assay [2]: binders from COS7 lysate, DM2A8 probe, primary screen, torsin A project, cell lysate, small-molecule microarray, fluorescence 635/667 (AID 1065). As to conditions: higher = more signal, COS7 lysate expressing mutant human TOR1A.
The nature of assay [3]: small molecules captured by biotinylated probe aFGF2 – biochemical, small-molecule microarray, fluorescence 635/667, stem cell growth factor project, primary screen (AID 1067).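 Note: measures binding of biotinylated aFGF2 protein to printed compounds on slides; z-score merges feature fluorescence and signal-to-noise across triplicate slides.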 The settings on record: higher = more signal.
A short description of assay [4]: small molecules captured by biotinylated probe aFGF10 – biochemical, small-molecule microarray, fluorescence 635/667, stem cell growth factor project, primary screen (AID 1071).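 Note: score merges 667 nm spot intensity and signal to noise from triplicate slides.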 As to conditions: higher = more signal.
Assay [5] deals with Neurogenic locus notch homolog protein 2 (Homo sapiens) (UniProt Q04721). In words: small molecules binding Notch2 protein – biochemical, small-molecule microarray, 635 nm fluorescence, stem cell growth factors, primary screen (AID 1073). The settings on record: higher = more signal.
In assay [6] the target is Pro-neuregulin-1, membrane-bound isoform (Homo sapiens) (UniProt Q02297). As to the kind of experiment: small molecules binding neuregulin-1 protein – biochemical, small-molecule microarray, fluorescence 635/667, psychiatric disease protein project, primary screen (AID 1075).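 Note: score combines 667 nm spot fluorescence with signal to noise.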 The settings on record: NRG1 binding, 635 nm fluorescence, higher = more signal.
The test system of assay [7] is Neuregulin-1 EGF-like domain. In words: small molecules binding NRG1 EGF domain – biochemical, small-molecule microarray, 635 nm fluorescence, primary screen (AID 1081).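 Note: binding of the protein to compounds printed on small-molecule microarray slides.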 The settings on record: higher = more signal.
The nature of assay [8]: FRG1 expression reporter modulators in myotubes – cell-based, C2C12 myotubes, firefly/Renilla luciferase, luminescence, FRG1 inhibition for FSHD, primary screen (AID 1084). The settings on record: FRG1 promoter luciferase, higher = more signal, called active from +8 up or from −8 down.
Assay [9] is described as follows: small molecules captured by biotinylated probe aFST – biochemical, small-molecule microarray, fluorescence 635/667, stem cell growth factor project, primary screen (AID 1086).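 Note: score merges 667 nm fluorescence with signal-to-noise of each printed compound spot.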 As to conditions: higher = more signal.
The nature of assay [10]: binders of probe aHhip on microarray, primary screen, stem cell growth factor project, biochemical, small-molecule microarray, fluorescence 635/667 (AID 1087).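 Note: score merges spot fluorescence at 667nm with spot signal to noise ratio.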 As to conditions: higher = more signal.
The test system of assay [11] is PRMT1 (protein arginine N-methyltransferase 1). In words: small molecules binding arginine methyltransferase PRMT1 – biochemical, small-molecule microarray, 635 nm fluorescence, primary screen (AID 1088).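 Note: binding of Prmt1 protein to compounds spotted on small-molecule microarray slides.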 The settings on record: higher = more signal.
Assay [12] is described as follows: growth effects on S. cerevisiae YJM789 – YJM789 clinical isolate, OD600, 24 h, basal, primary screen (AID 1089).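 Note: growth of clinical yeast isolate S. cerevisiae YJM 789 seeded 1000 cells per well; test concentration not given here.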 As to conditions: higher = more signal, called active from +8 up or from −8 down.
A short description of assay [13]: S. pombe growth modifiers, basal conditions – strain 972, OD600, 24 h, no modulator, primary screen (AID 1090).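 Note: basal condition with compound alone and no growth modifier present; test concentration not given here.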 The settings on record: S. pombe 972 growth, higher = more signal, called active from +8 up or from −8 down.
Assay [14] is described as follows: budding yeast growth modifiers under rapamycin – strain BY4716, OD600, 96 h, primary screen (AID 1091). Note: test concentration not given here. As to conditions: S. cerevisiae BY4716 + rapamycin, higher = more signal, called active from +8 up or from −8 down.
Assay [15] has as its target Torsin-1A-interacting protein 2 (Homo sapiens) (UniProt Q8NFQ8). In words: small molecules binding lysate-expressed LULL1 – cell lysate, human LULL1 lysate, 635/667 nm fluorescence, primary screen (AID 1092).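 Note: probe is lysate of COS7 cells overexpressing human LULL1; score merges per-feature 667 nm fluorescence with signal-to-noise.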 As to conditions: small-molecule microarray, hLULL1 lysate binding, 635 nm fluorescence; higher = more signal.
Assay [16] in a line: optical density change of DRC41 E. coli – strain DRC41, OD650, 24 h, E. coli filamentation project, primary screen (AID 1093).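 Note: MC1000 strain lacking acrAB efflux and sulA so SOS filamentation is blocked; test concentration not given here.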 As to conditions: E. coli DRC41 growth, higher = more signal, called active from +8 up or from −8 down.
Assay [17] is described as follows: probe aLefty2 binding to arrayed compounds – biochemical, biotinylated probe, 635/667 nm fluorescence, primary screen (AID 1094).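 Note: score merges spot fluorescence near 667 nm with spot signal-to-noise ratio.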 As to conditions: small-molecule microarray, higher = more signal.
The test system of assay [18] is Noggin (protein binding on small-molecule microarray). In words: small molecules binding Noggin protein – biochemical, 635/667 nm fluorescence, primary screen (AID 1095).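 Note: score merges 667 nm feature fluorescence with signal to noise over triplicate slides.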 The settings on record: 635 nm fluorescence, higher = more signal.
The target in assay [19] is Neurogenic locus notch homolog protein 3 (Homo sapiens) (UniProt Q9UM47). In words: small molecules binding NOTCH3 protein – biochemical, 635/667 nm fluorescence, primary screen (AID 1096). The settings on record: small-molecule microarray, 635 nm fluorescence, higher = more signal.
Assay [20] can be described thus: probe aEGFR binding to arrayed compounds – biochemical, biotinylated probe, 635/667 nm fluorescence, primary screen (AID 1097).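 Note: probe is a biotinylated anti-EGFR antibody binding compounds printed on slides; score combines fluorescence near 667 nm and signal to noise of each spot.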 As to conditions: small-molecule microarray, higher = more signal.

Sequence of Torsin-1A-interacting protein 2 (Homo sapiens) (Q8NFQ8 whole entry, looked up): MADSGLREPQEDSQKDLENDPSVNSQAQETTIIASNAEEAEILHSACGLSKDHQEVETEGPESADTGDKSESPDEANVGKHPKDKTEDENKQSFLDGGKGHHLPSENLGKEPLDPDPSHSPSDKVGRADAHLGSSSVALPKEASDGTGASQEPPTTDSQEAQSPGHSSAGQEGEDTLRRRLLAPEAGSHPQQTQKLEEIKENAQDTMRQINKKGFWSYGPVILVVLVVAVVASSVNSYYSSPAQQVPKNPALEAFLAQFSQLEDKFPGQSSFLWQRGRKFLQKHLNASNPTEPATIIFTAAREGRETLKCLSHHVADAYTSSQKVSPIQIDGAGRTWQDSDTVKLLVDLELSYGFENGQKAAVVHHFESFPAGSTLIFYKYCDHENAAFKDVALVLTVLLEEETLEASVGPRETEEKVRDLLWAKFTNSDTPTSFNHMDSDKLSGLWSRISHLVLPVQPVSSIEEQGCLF
Sequence of Pro-neuregulin-1, membrane-bound isoform (Homo sapiens) (Q02297 whole entry, looked up, the tested form may be a part, canonical isoform): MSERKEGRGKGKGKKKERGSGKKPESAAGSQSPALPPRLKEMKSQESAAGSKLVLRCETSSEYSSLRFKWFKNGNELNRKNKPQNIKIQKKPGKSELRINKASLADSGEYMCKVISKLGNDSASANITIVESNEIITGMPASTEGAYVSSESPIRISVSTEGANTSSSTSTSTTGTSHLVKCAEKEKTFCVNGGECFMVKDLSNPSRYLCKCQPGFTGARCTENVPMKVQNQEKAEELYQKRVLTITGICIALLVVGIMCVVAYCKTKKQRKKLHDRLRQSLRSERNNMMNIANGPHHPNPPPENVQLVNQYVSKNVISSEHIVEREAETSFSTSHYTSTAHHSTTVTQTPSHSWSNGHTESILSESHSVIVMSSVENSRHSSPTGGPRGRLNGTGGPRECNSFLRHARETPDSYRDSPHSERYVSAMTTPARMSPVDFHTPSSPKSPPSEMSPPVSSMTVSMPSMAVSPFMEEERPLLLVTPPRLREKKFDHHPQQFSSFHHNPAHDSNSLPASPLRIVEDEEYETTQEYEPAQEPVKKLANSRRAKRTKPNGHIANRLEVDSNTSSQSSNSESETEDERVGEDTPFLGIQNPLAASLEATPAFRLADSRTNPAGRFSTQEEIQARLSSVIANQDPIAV
Sequence of Neurogenic locus notch homolog protein 2 (Homo sapiens) (Q04721 whole entry, looked up, canonical isoform): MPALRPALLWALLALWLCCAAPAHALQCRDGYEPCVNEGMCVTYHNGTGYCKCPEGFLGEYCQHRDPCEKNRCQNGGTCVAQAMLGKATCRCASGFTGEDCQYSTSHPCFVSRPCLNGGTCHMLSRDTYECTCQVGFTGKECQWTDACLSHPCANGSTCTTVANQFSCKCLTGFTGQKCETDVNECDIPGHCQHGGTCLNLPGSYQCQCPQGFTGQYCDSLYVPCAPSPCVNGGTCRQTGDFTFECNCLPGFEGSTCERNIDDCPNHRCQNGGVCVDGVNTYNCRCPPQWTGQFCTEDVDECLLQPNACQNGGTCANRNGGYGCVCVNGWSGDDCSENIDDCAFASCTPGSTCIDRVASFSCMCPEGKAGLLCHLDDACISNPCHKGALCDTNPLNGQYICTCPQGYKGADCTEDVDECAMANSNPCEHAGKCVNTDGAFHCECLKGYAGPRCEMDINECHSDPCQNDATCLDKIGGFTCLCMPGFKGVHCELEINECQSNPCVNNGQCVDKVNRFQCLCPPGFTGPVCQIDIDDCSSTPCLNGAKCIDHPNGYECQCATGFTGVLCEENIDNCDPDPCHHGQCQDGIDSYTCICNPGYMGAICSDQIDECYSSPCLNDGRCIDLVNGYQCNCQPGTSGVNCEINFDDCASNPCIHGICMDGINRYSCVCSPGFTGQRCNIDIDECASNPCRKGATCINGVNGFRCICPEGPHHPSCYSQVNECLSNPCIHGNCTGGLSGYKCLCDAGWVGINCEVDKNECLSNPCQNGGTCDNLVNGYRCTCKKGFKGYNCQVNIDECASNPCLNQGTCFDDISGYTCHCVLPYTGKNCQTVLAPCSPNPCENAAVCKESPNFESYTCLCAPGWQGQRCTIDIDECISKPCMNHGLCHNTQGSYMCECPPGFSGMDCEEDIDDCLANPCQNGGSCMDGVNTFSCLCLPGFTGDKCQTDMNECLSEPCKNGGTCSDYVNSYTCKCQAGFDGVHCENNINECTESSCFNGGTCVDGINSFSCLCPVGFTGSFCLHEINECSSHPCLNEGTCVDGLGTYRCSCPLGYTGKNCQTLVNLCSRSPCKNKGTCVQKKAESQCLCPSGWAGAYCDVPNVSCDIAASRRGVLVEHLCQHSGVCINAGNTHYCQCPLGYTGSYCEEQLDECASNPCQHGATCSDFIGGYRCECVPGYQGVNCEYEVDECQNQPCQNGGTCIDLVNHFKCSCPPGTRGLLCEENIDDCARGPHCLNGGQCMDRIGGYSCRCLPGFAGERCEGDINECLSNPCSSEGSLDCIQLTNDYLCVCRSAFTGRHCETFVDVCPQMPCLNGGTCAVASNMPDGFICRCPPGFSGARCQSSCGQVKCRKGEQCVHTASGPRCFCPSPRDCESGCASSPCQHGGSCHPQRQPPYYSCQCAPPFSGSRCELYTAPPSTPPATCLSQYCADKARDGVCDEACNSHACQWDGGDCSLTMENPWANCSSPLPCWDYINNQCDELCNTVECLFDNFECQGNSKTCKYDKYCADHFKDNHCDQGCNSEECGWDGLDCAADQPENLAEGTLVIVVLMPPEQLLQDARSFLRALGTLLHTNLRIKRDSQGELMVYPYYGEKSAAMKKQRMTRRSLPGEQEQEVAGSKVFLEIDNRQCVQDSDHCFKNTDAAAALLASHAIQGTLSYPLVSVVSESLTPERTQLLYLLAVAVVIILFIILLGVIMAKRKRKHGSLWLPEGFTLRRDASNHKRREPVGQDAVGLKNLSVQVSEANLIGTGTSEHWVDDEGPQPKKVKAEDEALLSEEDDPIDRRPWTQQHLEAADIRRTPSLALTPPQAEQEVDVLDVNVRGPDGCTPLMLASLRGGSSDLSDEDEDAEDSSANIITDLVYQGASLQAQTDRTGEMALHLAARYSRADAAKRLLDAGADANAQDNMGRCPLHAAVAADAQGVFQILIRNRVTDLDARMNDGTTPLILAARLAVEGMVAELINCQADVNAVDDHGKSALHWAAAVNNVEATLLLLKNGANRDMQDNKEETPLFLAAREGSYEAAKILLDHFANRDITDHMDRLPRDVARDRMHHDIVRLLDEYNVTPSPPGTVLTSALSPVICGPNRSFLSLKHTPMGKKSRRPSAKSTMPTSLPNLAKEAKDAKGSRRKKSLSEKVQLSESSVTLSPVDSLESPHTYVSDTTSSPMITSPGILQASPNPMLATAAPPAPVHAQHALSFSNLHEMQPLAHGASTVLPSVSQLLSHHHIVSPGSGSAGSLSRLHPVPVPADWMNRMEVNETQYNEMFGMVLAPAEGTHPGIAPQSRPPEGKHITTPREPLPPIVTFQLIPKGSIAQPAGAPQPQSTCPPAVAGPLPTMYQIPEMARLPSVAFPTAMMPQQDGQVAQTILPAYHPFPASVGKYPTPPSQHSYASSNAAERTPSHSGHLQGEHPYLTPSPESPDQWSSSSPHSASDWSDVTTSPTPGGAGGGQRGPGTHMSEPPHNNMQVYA

`COC(=O)[C@@]1(Cc2ccc(OC)cc2)[C@H]2c3cc(C(=O)N4CCCC4)n(Cc4ccc(S(C)(=O)=O)cc4)c3C[C@H]2CN1C(=O)c1ccccc1`: the composite z-score in [1] is 0.438; in assay [2], -0.208; in [3], 0.296; in assay [4] it was 0.587; in assay [5], 1.59; in [6], 2.07. The composite z-score in assay [7] is 1.31; in assay [9], 1.25; in [10] it was 0.0053; in assay [11], -0.42; in [15], 3; in assay [17], 0.205. Also, the values for the composite z-score in [18], in [19] and in assay [20] were 0.419, 1.02 and 0.297, respectively. Also, the z-score was 0.862 (inactive) in assay [8]; -0.288 (inactive) in assay [12]; 0.868 (inactive) in assay [13]; 1.16 (inactive) in assay [14]; -0.247 (inactive) in assay [16].
As for `COCCOC(=O)N1C(=O)[C@@]2(c3cc(C#Cc4ccc(OC)cc4)ccc31)[C@H](C(=O)NC[C@H](O)c1ccccc1)[C@H]1C(=O)O[C@H](c3ccccc3)[C@H](c3ccccc3)N1[C@@H]2c1ccc(OCCO)cc1`, the composite z-score in assay [1] is -0.157; in [2] it was 0.946; in assay [3], -0.12; in assay [4], 0.912; in assay [5], 1.12; in assay [6], 1.46. In addition, the composite z-score is 1.28 in [7]; 0.41 in [9]; -0.0994 in [10]; 1.54 in assay [11]; 2.87 in assay [15]; -0.0412 in [17]. The values for the composite z-score in assay [18], in assay [19] and in assay [20] were 1.32, 1.04 and -0.0532, respectively. Also, the z-score in assay [8] is 0.643 (inactive); in [12], 1.62 (inactive); in assay [13] it was 1.74 (inactive); in assay [14] it was 7.18 (inactive); in assay [16], 1.38 (inactive).
In the case of `NCCCCCNC(=O)[C@H]1C[C@H]2C(=O)N[C@@H](Cc3ccccc3)C(=O)N2[C@H]1c1ccc(O)cc1`, the composite z-score in assay [1] was 2.14; in assay [2], -0.045; in assay [3], 0.175; in assay [4], 0.199; in assay [5] it was 0.685; in assay [6], 1.73. In addition, the composite z-score turned out to be 0.573 in assay [7]; 1.46 in assay [9]; 0.883 in assay [10]; 0.584 in assay [11]; 1.92 in assay [15]; 0.887 in assay [17]. For the same compound, the composite z-score in assay [18] amounted to 0.521; in assay [19], 0.423; in assay [20] it was 0.151. Further, the z-score is 0.902 (inactive) in [8]; 0.5 (inactive) in assay [12]; -0.335 (inactive) in assay [13]; -0.578 (inactive) in [14]; 0.0565 (inactive) in [16].
Take `O=C1NC(=O)C2C1C=CC(C(O)c1ccccn1)N2Nc1ccc(Cl)cc1Cl` (stereo not given): the composite z-score in assay [1] is -0.0358; in assay [2], -0.0795; in assay [3], -0.0132; in [4], 0.895; in assay [5], 1.16; in [6], 1.36. Also, the composite z-score in assay [7] came out at 0.626; in assay [9], 0.737; in assay [10] it was 0.154; in [11], 0.195; in [15] it was 3.35; in [17], 0.091. The composite z-score in assay [18] is -0.291; in assay [19] it was 0.259; in assay [20] it was -0.0271. Further, the z-score in [8] was 0.362 (inactive); in assay [12], -1.09 (inactive); in [13], 0.154 (inactive); in assay [14], -0.458 (inactive); in [16], -0.402 (inactive).
In the case of `CC(C)C(=C=CC[C@@H](O)c1cccc(OCCO)c1)C[C@@H](O)COCc1ccccc1`, the composite z-score in assay [1] was -0.0972; in assay [2], -0.254; in [3] it was -0.0835; in [4] it was 0.45; in [5] it was -0.554; in [6], -0.0802. Further, the composite z-score was -0.547 in assay [7]; 0.182 in assay [9]; -0.188 in assay [10]; 0.566 in assay [11]; 0.493 in [15]; -0.133 in assay [17]. For the same compound, the composite z-score in assay [18] is 0.573; in assay [19], 0.541; in assay [20], -0.203. The z-score in assay [8] is -2.12 (inactive); in assay [12] it was -0.978 (inactive); in [13], -1.55 (inactive); in [14] it was -0.845 (inactive); in [16] it was 1.61 (inactive).
